# Measured values reported in PubChem BioAssay (Tox21).
# Results filed as inconclusive are left out. Where a call stands in place of a potency, no number is given. Unmarked numbers belong to inactive results. Calls of active or inactive are those of the source. Unless noted, the call rests on the fitted dose curve; in most records, active means well fitted curve in the direction sought with a large enough effect in the repeat runs; inconclusive means weak or mixed curves; inactive means no such curve, though single readings can be large; an effect the other way counts as inactive or inconclusive.
# Columns and labels:
# [1] = qHTS assay to identify small molecule antagonists of the vitamin D receptor (VDR) signaling pathway - cell viability counter screen (AID 743225); further: nearly all actives have a fitted effect of over 50% in size
# In short: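 In this counter screen, VDR-bla HEK 293T cells receive test compound plus 3 nM final calcitriol for 16 h at 37C. Room-temperature steps of 2 h with the beta-lactamase substrate, then 30 min with CellTiter-Glo, precede the luminescence read.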
# [2] = qHTS assay to identify small molecule agonists of the NFkB signaling pathway - cell viability counter screen (AID 1159515; calls by dose curve; further: series mostly up to about 61 µM; nearly all actives have a fitted effect of over 55% in size)
# In short: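 Parallel cytotoxicity counter screen in ME-180 cells carrying an NFkB-response-element beta-lactamase reporter, 2,000 cells/well. Compound exposure lasted 5 hr at 37 C, 5% CO2. Cell viability was quantified by CellTiter-Glo luminescence.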
# [3] = qHTS assay to identify small molecule agonists of the endoplasmic reticulum stress response signaling pathway (AID 1159516; active means well fitted activation curve with a large enough effect in the signal ratio in the repeat runs, not every such curve was filed as active; the % refers to the signal ratio)
# In short: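 Using a HeLa line with an ESRE-driven beta-lactamase gene, agonist activity was measured by FRET substrate fluorescence (460 and 530 nm emission) after cells were treated with compounds for 5 hr at 37 C and 5% CO2.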
# [4] = qHTS assay to identify small molecule agonists of the endoplasmic reticulum stress response signaling pathway - cell viability counter screen (AID 1159517; calls by dose curve;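 further: HeLa cells carrying an ER stress response element beta-lactamase reporter; series mostly up to about 61 µM; nearly all actives have a fitted effect of over 50% in size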)
# In short: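 Cpd-treated ESRE-bla HeLa (5 hr, 37 C) → LiveBLAzer 2 hr RT → CellTiter-Glo 30 min RT → luminescence.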
# [5] = qHTS assay to identify small molecule antagonists of the retinoid-related orphan receptor gamma (ROR-gamma) signaling pathway - cell viability counter screen (AID 1159520); further: nearly all actives have a fitted effect of over 50% in size
# In short: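 Tet-on ROR gamma CHO cells (1,000/well) were plated 4 hr, given compounds in DMSO for 2 hr at 37 C, then induced with 1 uM final doxycycline for 16 hr. Viability was read as ATP by CellTiter-Glo luminescence after 30 min.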
# [6] = target: Nuclear receptor ROR-gamma (Homo sapiens) (UniProt P51449); assay: qHTS assay to identify small molecule antagonists of the retinoid-related orphan receptor gamma (ROR-gamma) signaling pathway (AID 1159521; further: nearly all actives have a fitted effect of over 50% in size; further: potency means the concentration at half of the fitted maximal effect;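 on activity change, negative = inhibition: CHO cells with doxycycline inducible ROR-gamma driving an RORE luciferase reporter; top concentration of the series differs between compounds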)
# In short: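 Screening format: cell-based luciferase reporter in CHO cells with doxycycline-inducible RORγ. Compound pre-exposure lasts 2 h, doxycycline is 1 uM final, induction runs 16 h at 37 C, and ONE-Glo luminescence is read.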
# [7] = qHTS assay to identify small molecule agonists of the AP-1 signaling pathway - cell viability counter screen (AID 1159525; calls by dose curve; further: nearly all actives have a fitted effect of over 55% in size)
# In short: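 Each titration point was normalised to DMSO and tetra n-octyl ammonium bromide controls. The read was Cell Titer Glo luminescence after 30 min at RT, following 5 h compound exposure of ME-180 AP-1-bla cells at 37 °C.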
# [8] = qHTS assay to identify small molecule agonists of the AP-1 signaling pathway (AID 1159526; calls by dose curve)
# [9] = target: Retinoic acid receptor RXR-alpha (Homo sapiens) (UniProt P19793); assay: qHTS assay to identify small molecule agonists of the RXR signaling pathway (AID 1159527; calls by dose curve; further: nearly all actives have a fitted effect of over 35% in size)
# In short: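 Fluorescence ratio readout (460 vs 530 nm) from GeneBLAzer RXR-alpha HEK 293T cells after 16 hr compound treatment; cells seeded 5 hr beforehand in low-serum, charcoal-stripped medium.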
# [10] = qHTS assay to identify small molecule agonists of the RXR signaling pathway - cell viability counter screen (AID 1159529)
# In short: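 Viability read-out for the RXR-alpha agonist qHTS: luminescent CellTiter-Glo signal after 30 min at RT. HEK 293T bla reporter cells, 2% charcoal-stripped FBS, 16 hr compound incubation; tetraoctyl ammonium bromide as cytotoxic control.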
# [11] = qHTS assay to identify small molecule antagonists of the retinoid acid receptor (RAR) signaling pathway - cell viability counter screen (AID 1159551); further: nearly all actives have a fitted effect of over 35% in size
# In short: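 ATP-based viability, C3RL4 cells, 6 h at 37 C with 1 uM final retinol co-added after compound; luminescence read 30 min post CellTiter-Glo, RT.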
# [12] = qHTS assay to identify small molecule agonists of the retinoic acid receptor (RAR) signaling pathway (AID 1159553)
# In short: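 Quantitative high-throughput format: the Tox21 10K library was tested on C3RL4 RARE-luciferase cells for 6 hr at 37 C and 5% CO2, with luminescence measured after a 30 min room-temperature reagent step.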
# [13] = qHTS assay to identify small molecule antagonists of the estrogen related receptor (ERR) signaling pathway - cell viability counter screen (AID 1224818);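 further: series mostly up to about 46 µM; viability measured after 17.5 h of compound exposure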
# In short: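 Quantitative high-throughput viability counter screen in ERR cells. Compounds (DMSO) incubated 17.5 h at 37 C; read-out was CellTiter-Fluor fluorescence.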
# [14] = qHTS assay to identify small molecule antagonists of the estrogen related receptor signaling pathway with the pleiotropic PPARgamma coactivator (PGC) cell viability counter screen (AID 1224822; further: series mostly up to about 46 µM)
# In short: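 Cytotoxicity in the PGC/ERR cell line is assessed with CellTiter-Fluor, read as fluorescence intensity 30 min after reagent addition, following 17.5 h compound treatment at 37 C.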
# [15] = qHTS assay to identify small molecule agonists of the vitamin D receptor (VDR) signaling pathway - cell viability counter screen (AID 743224)
# In short: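 Compounds were pin-transferred onto VDR-bla cells plated 4 h earlier; following 16 h incubation at 37C, cell viability was quantified by CellTiter-Glo luminescence after 30 min at room temperature.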
# Sequence of Retinoic acid receptor RXR-alpha (Homo sapiens) (P19793 whole entry, looked up): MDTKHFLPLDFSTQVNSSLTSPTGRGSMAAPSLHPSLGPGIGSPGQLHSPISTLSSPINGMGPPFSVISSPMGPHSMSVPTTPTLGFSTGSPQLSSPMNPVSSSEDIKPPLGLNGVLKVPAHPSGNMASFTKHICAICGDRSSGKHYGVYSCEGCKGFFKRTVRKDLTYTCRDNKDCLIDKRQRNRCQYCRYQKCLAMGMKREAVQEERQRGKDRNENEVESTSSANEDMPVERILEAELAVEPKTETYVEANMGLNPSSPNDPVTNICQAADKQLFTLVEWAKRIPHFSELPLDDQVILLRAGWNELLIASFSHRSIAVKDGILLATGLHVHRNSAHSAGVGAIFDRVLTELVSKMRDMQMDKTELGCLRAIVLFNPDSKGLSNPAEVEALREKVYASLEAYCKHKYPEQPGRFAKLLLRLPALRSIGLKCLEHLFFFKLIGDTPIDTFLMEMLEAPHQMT
compound,measurement,setting,value
NCCCC(N)(C(=O)O)C(F)F (stereo unspecified),outcome,[1],inactive
same,outcome,[2],inactive
same,outcome,[3],inactive
same,outcome,[4],inactive
same,outcome,[5],inactive
same,Potency,[6],inactive
same,outcome,[7],inactive
same,outcome,[8],inactive
same,Potency,[9],inactive
same,Potency,[10],inactive
same,outcome,[11],inactive
same,Potency,[12],inactive
same,outcome,[13],inactive
same,outcome,[14],inactive
FB(F)F,outcome,[15],inactive
same,outcome,[1],inactive
same,outcome,[2],inactive
same,outcome,[3],inactive
same,outcome,[4],inactive
same,outcome,[5],inactive
same,Potency,[6],inactive
same,outcome,[7],inactive
same,outcome,[8],inactive
same,Potency,[9],inactive
same,Potency,[10],inactive
same,outcome,[11],inactive
same,Potency,[12],inactive
CN1CC(=O)N/C1=N/C(=O)Nc1cccc(Cl)c1,outcome,[15],inactive
same,outcome,[1],inactive
same,outcome,[2],inactive
same,outcome,[3],inactive
same,outcome,[4],inactive
same,outcome,[5],inactive
same,Potency,[6],inactive
same,outcome,[7],inactive
same,outcome,[8],inactive
same,Potency,[9],inactive
same,Potency,[10],inactive
same,outcome,[11],inactive
same,outcome,[13],inactive
same,outcome,[14],inactive
Nc1ccn([C@@H]2O[C@H](CO)[C@@H](O)C2O)c(=O)n1 (stereo partly specified),outcome,[1],inactive
same,outcome,[2],inactive
same,outcome,[3],inactive
same,outcome,[4],inactive
same,outcome,[5],inactive
same,Potency,[6],7.7 µM (active)
same,outcome,[7],inactive
same,outcome,[8],inactive
same,Potency,[9],inactive
same,Potency,[10],inactive
same,outcome,[11],inactive
same,Potency,[12],inactive
CN(C)[C@@H]1C(=O)C(C(=O)NCN2CCCC2)=C(O)[C@@]2(O)C(=O)C3=C(O)c4c(O)cccc4[C@@](C)(O)C3C[C@@H]12 (stereo partly specified),outcome,[15],inactive
same,outcome,[1],inactive
same,outcome,[2],inactive
same,outcome,[3],inactive
same,outcome,[4],inactive
same,outcome,[5],inactive
same,Potency,[6],inactive
same,outcome,[7],inactive
same,outcome,[8],inactive
same,Potency,[9],inactive
same,Potency,[10],inactive
same,outcome,[11],inactive
CC1=CCC(O)(C(C)C)CC1 (stereo unspecified),outcome,[15],inactive
same,outcome,[1],inactive
same,outcome,[2],inactive
same,outcome,[3],inactive
same,outcome,[4],inactive
same,outcome,[5],inactive
same,Potency,[6],inactive
same,outcome,[7],inactive
same,outcome,[8],inactive
same,Potency,[9],inactive
same,Potency,[10],inactive
same,outcome,[11],inactive
[K+],outcome,[15],inactive
same,outcome,[1],inactive
same,outcome,[2],inactive
same,outcome,[3],inactive
same,outcome,[4],inactive
same,outcome,[5],inactive
same,Potency,[6],inactive
same,outcome,[7],inactive
same,outcome,[8],inactive
same,Potency,[9],inactive
same,Potency,[10],inactive
same,outcome,[11],inactive
O=C(O)CCSCCC(=O)O,outcome,[15],inactive
same,outcome,[1],inactive
same,outcome,[2],inactive
same,outcome,[3],inactive
same,outcome,[4],inactive
same,outcome,[5],inactive
same,Potency,[6],inactive
same,outcome,[7],inactive
same,outcome,[8],inactive
same,Potency,[9],inactive
same,Potency,[10],inactive
same,outcome,[11],inactive
Cc1ncc([C@@H](CCCCCCc2ccc3c(n2)NCCC3)CC(=O)O)cn1,outcome,[15],inactive
same,outcome,[1],inactive
same,outcome,[2],inactive
same,outcome,[3],inactive
same,outcome,[4],inactive
same,outcome,[5],inactive
same,Potency,[6],inactive
same,outcome,[7],inactive
same,outcome,[8],inactive
same,Potency,[9],inactive
same,Potency,[10],inactive
same,outcome,[11],inactive
COc1ccccc1OCC1CNC(=O)O1 (stereo unspecified),outcome,[15],inactive
same,outcome,[1],inactive
same,outcome,[2],inactive
same,outcome,[3],inactive
same,outcome,[4],inactive
same,outcome,[5],inactive
same,Potency,[6],inactive
same,outcome,[7],inactive
same,outcome,[8],inactive
same,Potency,[9],inactive
same,Potency,[10],inactive
same,outcome,[11],inactive
O=C(c1ccccc1)C1(O)CCCCC1,outcome,[15],inactive
same,outcome,[1],inactive
same,outcome,[2],inactive
same,outcome,[3],inactive
same,outcome,[4],inactive
same,outcome,[5],inactive
same,Potency,[6],inactive
same,outcome,[7],inactive
same,outcome,[8],inactive
same,Potency,[9],inactive
same,Potency,[10],inactive
same,outcome,[11],inactive
CCOc1ccc2nc(S(N)(=O)=O)sc2c1,outcome,[15],inactive
same,outcome,[1],inactive
same,outcome,[2],inactive
same,outcome,[3],inactive
same,outcome,[4],inactive
same,outcome,[5],inactive
same,Potency,[6],inactive
same,outcome,[7],inactive
same,outcome,[8],inactive
same,Potency,[9],inactive
same,Potency,[10],inactive
same,outcome,[11],inactive
CCC(C)(CCCC(C)C)OC(C)=O (stereo unspecified),outcome,[15],inactive
same,outcome,[1],inactive
same,outcome,[2],inactive
same,outcome,[3],inactive
same,outcome,[4],inactive
same,outcome,[5],inactive
same,Potency,[6],inactive
same,outcome,[7],inactive
same,outcome,[8],inactive
same,Potency,[9],inactive
same,Potency,[10],inactive
same,outcome,[11],inactive
CC1=NS(=O)(=O)c2cc(Cl)ccc2N1,outcome,[1],inactive
same,outcome,[2],inactive
same,outcome,[3],inactive
same,outcome,[4],inactive
same,outcome,[5],inactive
same,Potency,[6],inactive
same,outcome,[7],inactive
same,outcome,[8],inactive
same,Potency,[9],inactive
same,Potency,[10],inactive
same,outcome,[11],inactive
same,outcome,[13],inactive
OCCc1ccccn1,outcome,[15],inactive
same,outcome,[2],inactive
same,outcome,[3],inactive
same,outcome,[4],inactive
same,outcome,[5],inactive
same,Potency,[6],inactive
same,outcome,[7],inactive
same,outcome,[8],inactive
same,Potency,[9],inactive
same,Potency,[10],inactive
same,outcome,[11],inactive
C=COC(=O)C(C)(CC)CCC(C)C (stereo unspecified),outcome,[15],inactive
same,outcome,[1],inactive
same,outcome,[2],inactive
same,outcome,[3],inactive
same,outcome,[4],inactive
same,outcome,[5],inactive
same,Potency,[6],inactive
same,outcome,[7],inactive
same,outcome,[8],inactive
same,Potency,[9],inactive
same,Potency,[10],inactive
same,outcome,[11],inactive
CCCCN1C=CN(C)C1,outcome,[1],inactive
same,outcome,[2],inactive
same,outcome,[3],inactive
same,outcome,[4],inactive
same,"activity, negative = cytotoxicity",[5],1.65% [at 19 µM]
same,"activity change, negative = inhibition",[6],11.4% [at 19 µM]
same,"viability change, negative = cytotoxic",[7],3.01% [at 15.8 µM]
same,activation,[8],-8.87% [at 15.8 µM]
same,activation,[9],3.97% [at 15.8 µM]
same,"activity change, negative = cytotoxicity",[10],-11.3% [at 15.8 µM]
same,"activity change, negative = cytotoxicity",[11],1.26% [at 19 µM]
same,Potency,[12],inactive
C=CC(C)(CCC=C(C)C)OC(=O)CC (stereo unspecified),outcome,[15],inactive
same,outcome,[1],inactive
same,outcome,[2],inactive
same,outcome,[3],inactive
same,outcome,[4],inactive
same,outcome,[5],inactive
same,Potency,[6],inactive
same,outcome,[7],inactive
same,outcome,[8],inactive
same,Potency,[9],inactive
same,Potency,[10],inactive
same,outcome,[11],inactive
CCOc1c(N2CCOCC2)cnn(C)c1=O,outcome,[15],inactive
same,outcome,[1],inactive
same,outcome,[2],inactive
same,outcome,[3],inactive
same,outcome,[4],inactive
same,outcome,[5],inactive
same,Potency,[6],inactive
same,outcome,[7],inactive
same,outcome,[8],inactive
same,Potency,[9],inactive
same,Potency,[10],inactive
same,outcome,[11],inactive
CC(C)NNC(=O)c1ccncc1,outcome,[15],inactive
same,outcome,[1],inactive
same,outcome,[2],inactive
same,outcome,[3],inactive
same,outcome,[4],inactive
same,outcome,[5],inactive
same,Potency,[6],inactive
same,outcome,[7],inactive
same,outcome,[8],inactive
same,Potency,[9],inactive
same,Potency,[10],inactive
same,outcome,[11],inactive
same,outcome,[13],inactive
same,outcome,[14],inactive
